BAZ2B inh = inhibitors of human BAZ2B bromodomain. Q9UIF8. AlphaScreen BAZ2B-H3K14Ac peptide displacement. Potency, µM (doses to about 114 µM), inactives show at the top dose activity change, negative = inhibition, hits mostly inhibitors. 4.4% of 360,000 active; further: on the % scale 0 is the no-effect control and ±100 the full control effect; nearly all actives have a fitted effect of over 60% in size
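In this displacement format the biotinylated H3(5-23) peptide acetylated at Lys14 serves as ligand at 50 nM, with BAZ2B at 50 nM in PBS pH 7.4 containing 0.01% Tween-20. Donor and acceptor beads are 10 ug/mL final.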
JMJD2A Tudor inh = blocks the human JMJD2A Tudor domain. AlphaScreen JMJD2A-Tudor / H3K4me3 peptide binding. Potency, µM (series often up to 114 µM), for inactives: top-dose activity change, negative = inhibition, actives largely listed as inhibitors. 4.4% of 390,000 active. AID 504339. O75164; further: on the % scale 0 is the no-effect control and ±100 the full control effect; nearly all actives have a fitted effect of over 50% in size
Target sequence (O75164 whole entry, looked up, the tested form may be a part): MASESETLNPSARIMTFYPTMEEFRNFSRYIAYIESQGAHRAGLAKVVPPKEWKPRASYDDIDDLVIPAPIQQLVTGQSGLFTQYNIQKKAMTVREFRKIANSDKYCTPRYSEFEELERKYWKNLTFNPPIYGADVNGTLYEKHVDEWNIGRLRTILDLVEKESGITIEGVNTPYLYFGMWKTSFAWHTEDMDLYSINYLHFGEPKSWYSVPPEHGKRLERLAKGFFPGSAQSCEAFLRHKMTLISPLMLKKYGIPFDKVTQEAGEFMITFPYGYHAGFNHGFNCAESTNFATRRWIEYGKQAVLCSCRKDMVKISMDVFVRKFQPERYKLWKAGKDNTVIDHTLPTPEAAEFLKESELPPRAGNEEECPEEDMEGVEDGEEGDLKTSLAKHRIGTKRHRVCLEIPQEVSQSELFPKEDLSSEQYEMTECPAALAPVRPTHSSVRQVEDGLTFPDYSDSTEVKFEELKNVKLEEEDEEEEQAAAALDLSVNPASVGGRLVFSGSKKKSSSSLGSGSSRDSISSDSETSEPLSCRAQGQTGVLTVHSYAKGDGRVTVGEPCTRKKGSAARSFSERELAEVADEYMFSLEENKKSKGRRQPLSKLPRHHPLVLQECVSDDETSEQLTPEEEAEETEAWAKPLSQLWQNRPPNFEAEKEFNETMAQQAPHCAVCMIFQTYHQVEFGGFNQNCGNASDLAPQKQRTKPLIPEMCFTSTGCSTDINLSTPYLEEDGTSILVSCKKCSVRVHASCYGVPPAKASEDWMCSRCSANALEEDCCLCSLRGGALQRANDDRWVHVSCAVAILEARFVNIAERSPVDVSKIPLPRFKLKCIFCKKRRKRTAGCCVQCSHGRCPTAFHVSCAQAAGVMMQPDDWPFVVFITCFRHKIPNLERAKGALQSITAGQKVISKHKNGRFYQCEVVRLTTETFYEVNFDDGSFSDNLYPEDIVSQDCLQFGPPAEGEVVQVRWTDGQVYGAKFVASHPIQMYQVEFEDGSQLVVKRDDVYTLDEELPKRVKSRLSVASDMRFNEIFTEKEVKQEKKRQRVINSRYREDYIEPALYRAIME
HP1b binding inh = inhibitors of HP1-beta chromodomain binding to methylated histone tails | P83916 | AlphaScreen HP1-beta / biotin-H3K9me3 peptide binding | Potency, µM (titrated, usually from 114 µM), inactives show top-dose activity change, negative = inhibition, hits mostly inhibitors | 0.56% of 390,000 active; further: nearly all actives have a fitted effect of over 70% in size
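Compound inhibition of the preformed complex between 50 nM HP1-beta and 50 nM biotinylated H3K9me3 peptide was read by AlphaScreen. Buffer was PBS pH 7.4 with 0.01% Tween-20. Incubations ran 30 min at room temperature, with 10 ug/mL donor/acceptor beads.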
L3MBTL1 inh = inhibitors of human L3MBTL1. AID 485360. AlphaScreen L3MBTL1–H3K9me1 peptide binding. 0.66% of 230,000 active. Potency, µM (top dose mostly 57.1 µM), inactives show at the top dose activity, negative = inhibition, hits mostly inhibitors. Q9Y468; further: on the % scale 0 is the no-effect control and ±100 the full control effect; nearly all actives have a fitted effect of over 60% in size
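First, the protein-peptide complex forms for 30 min at room temperature (L3MBTL1 50 nM, biotinylated H3K9me1 peptide 75 nM). Next, compounds are pin-transferred and incubated 30 min. Finally, AlphaScreen beads are added and read after 30 min.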
G9a inh = inhibitors of human histone lysine methyltransferase G9a; Q96KQ7; G9a H3K9 monomethylation, AlphaScreen, 2 h; Potency, µM (series often up to 102 µM), without a hit: at the top dose activity, negative = inhibition, usual class: inhibitors; 8.8% of 350,000 active; AID 504332; further: on the % scale 0 is the no-effect control and ±100 the full control effect; nearly all actives have a fitted effect of over 75% in size
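Chemiluminescent proximity detection of H3K9 monomethylation, read after 10 min bead incubation in the dark. Reaction: 20 nM G9a, 500 nM biotin-H3K9 peptide, 20 uM SAM cofactor, 2 h, room temperature, following 15 min enzyme-compound preincubation.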
* = called active by the depositor; ? = inconclusive; . = no result shown; [ ] = dose if it differs, or a comment. Sampled rows, rich in hits. Any-hit rate of the full collection: about 11%. The call rests on the fitted dose curve; in most records, active means well fitted inhibition curve with a large enough effect; inconclusive means small, poorly fitted or top-dose-only effect; inactive means no such curve, though single readings can be large or run the other way. Potency means the concentration at half of the fitted maximal effect.

SMILES	BAZ2B inh	JMJD2A Tudor inh	HP1b binding inh	L3MBTL1 inh	G9a inh
Cc1ccc(C)c(-c2cc(C(=O)NNC(=S)NCC(C)C)c3ccccc3n2)c1	-4.1%	-19.9%	-9.4%	-10.3%	10µM*
CC1CCN(C(=O)CSc2nc3ccccc3nc2Cc2ccccc2)CC1	23.3%	22.4%	53.1%[57 µM]	.	17.9%[59 µM]
CCSC1=N/C(=C\c2ccc(C(=O)O)cc2)C(=O)S1	?	-35.5%	0.7%	-8.4%	?
CC1CCN(c2oc(-c3ccc(COc4ccccc4)o3)nc2C#N)CC1	?	?	-15.3%	.	5.01µM*
CCOc1ccc(NC(=S)N(CCc2c(C)[nH]c3ccccc23)Cc2cccnc2)cc1	?	?	-8.4%	?	?
CCC1CCCCN1CCn1c(=S)[nH]c2cc(OC)c(OC)cc2c1=O (centres undefined)	-4.0%	?	25.7%	2.8%	50.1µM*
O=C(NNc1ccc(C2CCCCC2)cc1)C(O)(c1ccccc1)c1cccs1 (centres undefined)	50.1µM*	-30.1%	14.3%	-0.5%	0.9%[0.501 µM]
O=S1(=O)N=C(Nc2nncs2)c2ccccc21	56.2µM*	?	-16.8%	.	2µM*
Cc1c(NC(=O)Nc2c(Cl)cccc2Cl)c(=O)n(-c2ccccc2)n1C	-0.6%	0.7%	30.6%	7.0%	-9.7%
O=C(c1cccc(F)c1)N1CCC2(CCN(Cc3ccccc3)CC2)CC1	.	.	.	.	4.7%[12.7 µM]
O=C(NCCCn1ccnc1)C(=O)NCC1OCCN1S(=O)(=O)c1ccc(F)cc1 (centres undefined)	6.31µM*	56.2µM*	28.0%	?	19.5%
O=C(Nc1ccc(N2CCCCC2)cc1)c1ccc([N+](=O)[O-])o1	28.2µM*	11.2µM*	?	.	39.8µM*
COc1ccc(N2C(=O)C(Cl)=C(Nc3ccccc3O)C2=O)cc1	?	44.7µM*	28.2µM*	.	3.55µM*
FC(F)(F)c1ccc(Cl)c(-n2c(-c3ccco3)n[nH]c2=S)c1	-12.8%	?	50.3%	.	10µM*
O=C(O)Cn1c(-c2ccccn2)nc2ccccc21	3.0%[57.1 µM]	50.1µM*	13.5%	-2.4%	?
c1ccc2c(c1)OC(CCCN1CCCCC1)c1ccccc1S2 (centres undefined)	1.3%	-23.8%	4.8%	?	2.6%[59 µM]
COc1ccc(NC2=C(C)C(=O)CC2)cc1	56.2µM*	2.6%	40.9%	.	1.6%[2.33 µM]
CCn1c(COc2ccc(C)cc2)nnc1SCc1nc2ccccc2[nH]1	-30.6%	-32.4%	28.8%	-5.5%	.
COc1cc(OC)cc(-c2c(C#Cc3ccsc3)c3cc(-c4cc(F)cc(F)c4)ccc3n2C)c1	.	-16.5%	28.0%	6.5%	.
CSc1ccccc1C(=O)NC1CCCN(c2ccc(C(F)(F)F)cn2)C1 (centres undefined)	-13.0%[57.1 µM]	-6.2%	67.4%	.	8.91µM*
CCOC(=O)c1[nH]c2ccc(Cl)cc2c1NC(=O)/C=C/c1ccc2c(c1)OCO2	-7.4%	-8.9%	34.6%	4.8%	50.7%[59 µM]
COc1cc(/C=N/Nc2ccc(Cl)c(C(=O)O)c2)ccc1OC(=O)c1cccs1	?	?	-7.0%	-6.0%	25.1µM*
CCN1C(=O)/C(=C\c2ccc3c(c2)OCO3)C(C(=O)OC)=C1C	?	-34.4%[57.1 µM]	?	-10.2%	50.1µM*
CCCn1cc2c(c1-c1ccc(C)cc1)c(=O)n(C)c(=O)n2C	?	-22.2%	22.0%	-9.2%	.
Cc1cc(N2C(=O)c3ccc(C(=O)Nc4ccc(O)cc4C(=O)O)cc3C2=O)no1	79.4µM*	-35.2%	17.0%	.	50.1µM*
SMILES	BAZ2B inh	JMJD2A Tudor inh	HP1b binding inh	L3MBTL1 inh	G9a inh
Cc1noc(NS(=O)(=O)c2ccc(N/C=C\C(=O)c3ccncc3)cc2)c1C	1.2%	5.9%	27.6%	.	50.1µM*
COc1ccc(N2CCN(S(=O)(=O)CCNC(=O)c3ccc(C(F)(F)F)cc3)CC2)cc1	-2.8%	-6.4%	11.0%[57 µM]	.	10.2%[59 µM]
Cc1cccc(N2C(=O)/C(=C\c3ccc(C(=O)O)cc3)c3ccccc3C2=O)c1	?	-28.3%	27.0%	1.4%	44.7µM*
CC1CN(C(=O)N2CCC(C(=O)NCCCc3ccccc3)CC2)c2cc(Cl)ccc2O1 (centres undefined)	?	-23.0%	-2.6%	.	?
CCc1cc(C(=O)c2ccc(C)cc2)c(NC(=O)CCl)s1	-10.6%	-29.4%	18.5%	35.5µM*	?
COc1cc2[nH]c(=S)nc(NCCC(C)C)c2cc1OC	?	25.1µM*	-0.2%	-10.3%	17.8µM*
COc1ccccc1N1CCN(C(=O)CSc2nnc(NC(=O)c3ccco3)s2)CC1	-4.5%	-2.9%	15.2%	3.2%	50.1µM*
N#Cc1c(N2CCN(C(=O)c3ccco3)CC2)nc(-c2ccccc2)c2c1CCCC2	-10.7%	-14.1%	14.0%	-5.0%	-33.4%[59 µM]
Cc1cc(=O)[nH]c(NN=Cc2cc(Br)ccc2O)n1	.	79.4µM*	17.4%	.	.
CN1CCN(c2ccc(-c3cccc(NC(=O)COc4ccc(Cl)cc4)c3)nn2)CC1	-9.8%	-33.8%	-14.1%	-8.6%	50.1µM*
Cc1noc(C)c1C(=O)N1CCC2(CC1)CN(Cc1cc(C(F)(F)F)cc(C(F)(F)F)c1)C2	.	.	.	.	0.0%[12.7 µM]
CCCOc1ccc(N2C(=O)CC(N3CCCC(C(=O)N4CCCC4)C3)C2=O)cc1 (centres undefined)	1.0%	0.3%	52.1%	9.1%	?
O=C(NCc1ccco1)c1cc2cc(Br)ccc2o1	?	?	?	.	8.91µM*
Cc1ccc2c(Sc3ccc(Cl)cc3)c(C(=O)N3CCC(C)CC3)[nH]c2c1	2.8%	6.3%	71.7%	.	-45.8%[59 µM]
O=C(NCCCN1CCN(c2ccccc2)CC1)c1nnc(Cc2c(F)cccc2Cl)o1	?	?	-18.2%	.	-32.4%[59 µM]
CCOC(=O)c1cnc2ccc(OC)cc2c1Nc1ccc(N2CCN(C)CC2)cc1	35.5µM*	31.6µM*	-32.1%[57 µM]	.	35.5µM*
Cc1ccc(C(=O)N(CCCN(C)C)c2nc3ccc(Cl)cc3s2)cc1C	.	?	-10.8%	.	70.8µM*
COc1cc(OC)cc(C2=Nn3c(nnc3-c3ccccc3OC)SC2)c1	.	-33.8%	.	.	.
O=C1c2cccc3cccc(c23)C(=O)N1OS(=O)(=O)c1ccccc1	6.8%	-23.3%	3.8%	-5.4%	26.9%[59 µM]
C[C@]12c3[nH]c4cc(-c5ccco5)ccc4c3CCN1C(=O)[C@@H](CC(=O)NCc1ccco1)C[C@@H]2C(=O)N1CCOCC1	.	?	-12.5%	-2.9%	.
Cn1cccc1C(=O)N1CCC[C@@]2(CCN(C(c3ccccc3)c3ccccc3)C2)C1	.	.	.	.	-1.1%[12.7 µM]
COc1ccc(C(CNC(=O)c2ccccc2SC)N(C)C)cc1 (centres undefined)	-6.9%	-22.8%	9.6%	5.3%	7.94µM*
CCOc1cc2[nH]c(=S)n(CC3CCCN3CC)c(=O)c2cc1OCC (centres undefined)	-9.9%	?	10.2%	-3.4%[11.4 µM]	?
Nc1ccc2nc(CN3CCOCC3)[nH]c2c1	50.1µM*	?	34.7%	.	?
